Laboratory results published in PubChem BioAssay AID1159580 (chemical genetic matrix, 2015).
Several values for one entry are separate records, joined by “and”; a condition that tells them apart may be missing. Identical values can stand only once. The whole screen tested about 5,500 compounds, of which about 2,000 (36%) were called active. Roughly 18% stayed inconclusive and do not appear here. No stated cut-off is given here; in the data, active means normalized growth mostly below about 0.91 (no sharp cut-off); inconclusive means no clear call, values can overlap the other calls; inactive means mostly above about 0.92. The list shows a part of the results.

Experiment: chemical genetic growth profiling, strain panel (AID 1159580);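 further: tested at 20 µM; growth read once vehicle control cultures reached saturation at 30 °C; 1 = growth at the plate median or of vehicle wells; lower values mean less growth of the strain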
Settings: S. cerevisiae deletion strains, growth OD

Measured: normalized growth

COc1ccc2cc([C@H](C)CO)ccc2c1
inactive: locus YAL013W, strain DEP1, active compounds read low 0.982 | locus YAL021C, strain ccr4, active compounds read low 1.04 | locus YAL026C, strain drs2, active compounds read low 1.01 | locus YAL030W, strain snc1, active compounds read low 1 | locus YBL061C, strain skt5, active compounds read low 1.01 | locus YBR009C, strain hhf1, active compounds read low 1.01 | locus YBR021W, strain FUR4, active compounds read low 1.02 | locus YBR023C, strain chs3, active compounds read low 1.01 | locus YBR171W, strain sec66, active compounds read low 1.01 | locus YBR229C, strain ROT2, active compounds read low 0.947 | locus YBR231C, strain swc5, active compounds read low 1.07 | locus YBR279W, strain paf1, active compounds read low 1.01 | locus YCL011C, strain gbp2, active compounds read low 1.01 | locus YCL016C, strain dcc1, active compounds read low 1.01 | locus YCL029C, strain bik1, active compounds read low 0.976 | locus YCL061C, strain MRC1, active compounds read low 1.02 | locus YCL069W, strain vba3, active compounds read low 1.01 | locus YCR088W, strain abp1, active compounds read low 0.936 | locus YDL005C, strain med2, active compounds read low 1.02 | locus YDL035C, strain GPR1, active compounds read low 0.955 | locus YDL040C, strain nat1, active compounds read low 1.01 | locus YDL074C, strain BRE1, active compounds read low 0.996 | locus YDL101C, strain DUN1, active compounds read low 0.989 | locus YDL134C, strain PPH21, active compounds read low 0.98 | locus YDL185W, strain tfp1, active compounds read low 0.962 | locus YDL192W, strain arf1, active compounds read low 0.966 | locus YDR001C, strain nth1, active compounds read low 1.01 | locus YDR069C, strain doa4, active compounds read low 1.02 | locus YDR101C, strain arx1, active compounds read low 0.976 | locus YDR137W, strain rgp1, active compounds read low 1.03 | locus YDR150W, strain NUM1, active compounds read low 0.974 | locus YDR159W, strain sac3, active compounds read low 1 | locus YDR162C, strain NBP2, active compounds read low 0.961 | locus YDR195W, strain ref2 1.04 | locus YDR297W, strain sur2, active compounds read low 1.01 | locus YDR318W, strain mcm21, active compounds read low 0.98 | locus YDR334W, strain swr1, active compounds read low 1.03 | locus YDR335W, strain msn5, active compounds read low 1.02 | locus YDR388W, active compounds read low 0.983 | locus YDR392W, strain spt3, active compounds read low 1.03 | locus YDR502C, strain sam2, active compounds read low 0.95 | locus YEL003W, strain gim4, active compounds read low 1.01 | locus YEL037C, strain rad23, active compounds read low 1.01 | locus YEL061C, strain CIN8 (second series), active compounds read low 1.01 | locus YEL061C, strain CIN8, active compounds read low 0.987 | locus YER015W, strain faa2, active compounds read low 1.01 | locus YER016W, strain bim1, active compounds read low 1.01 | locus YER110C, active compounds read low 0.954 | locus YER111C, strain swi4, active compounds read low 1.02 | locus YER155C, strain BEM2 (second series), active compounds read low 1.01 | locus YER155C, strain BEM2, active compounds read low 1.01 | locus YER167W, strain BCK2, active compounds read low 0.975 | locus YFR010W, strain ubp6, active compounds read low 1.02 | locus YGL078C, strain dbp3, active compounds read low 0.982 | locus YGL086W, strain mad1, active compounds read low 0.984 | locus YGL167C, strain pmr1, active compounds read low 1.01 | locus YGL173C, strain kem1, active compounds read low 1 | locus YGL227W, strain vid30, active compounds read low 1 | locus YGL240W, strain doc1, active compounds read low 1.01 | locus YGL248W, strain PDE1, active compounds read low 0.98 | locus YGL253W, strain hxk2, active compounds read low 1.03 | locus YGR078C, strain PAC10, active compounds read low 0.987 | locus YGR135W, strain pre9, active compounds read low 0.949 | locus YGR229C, strain SMI1, active compounds read low 0.979 | locus YGR252W, strain gcn5, active compounds read low 0.894 | locus YHR013C, strain ard1, active compounds read low 1.07 | locus YHR027C, strain rpn1, active compounds read low 1.01 | locus YHR030C, strain SLT2, active compounds read low 0.985 and 0.928 | locus YHR079C, strain IRE1 (second series), active compounds read low 0.979 | locus YHR079C, strain IRE1, active compounds read low 0.95 | locus YHR094C, strain hxt1, active compounds read low 0.981 | locus YHR129C, strain ARP1, active compounds read low 0.995 | locus YHR142W, strain chs7, active compounds read low 1.02 | locus YHR200W, strain rpn10, active compounds read low 0.973 | locus YIL066C, strain RNR3, active compounds read low 0.969 | locus YIL073C, strain SPO22, active compounds read low 0.954 | locus YIL125W, strain kgd1, active compounds read low 0.974 | locus YIR030C, strain dcg1, active compounds read low 0.975 | locus YJL092W, strain hpr5, active compounds read low 1.01 | locus YJL095W, strain BCK1 (second series), active compounds read low 1 | locus YJL095W, strain BCK1, active compounds read low 0.996 and 0.935 | locus YJL115W, strain asf1, active compounds read low 1.02 | locus YJL129C, strain trk1, active compounds read low 1.02 | locus YJL134W, strain LCB3, active compounds read low 0.984 | locus YJL154C, strain vps35, active compounds read low 1.01 | locus YJL164C, strain tpk1, active compounds read low 1.01 | locus YJL166W, strain qcr8, active compounds read low 1.01 | locus YJL168C, strain set2, active compounds read low 0.982 | locus YJL187C, strain SWE1 (second series), active compounds read low 0.982 | locus YJL187C, strain SWE1, active compounds read low 1.01 | locus YJR043C, strain POL32, active compounds read low 0.994
